Structures are written as SMILES. Records with an inconclusive call do not appear. Values without a mark were called inactive. Calls of active or inactive are those of the source. The call rests on the fitted dose curve; in most records, active means well fitted inhibition curve with a large enough effect; inconclusive means small, poorly fitted or top-dose-only effect; inactive means no such curve, though single readings can be large or run the other way.
On the % scale 0 is the no-effect control and ±100 the full control effect; potency means the concentration at half of the fitted maximal effect.

The assay can be described thus: qHTS for Inhibitors of the Aldehyde Dehydrogenase Family (ALDH1A2, ALDH1A3, ALDH2, ALDH3A1) (AID 2061307). Further: nearly all actives have a fitted effect of over 50% in size. On Potency: test system not described further here. Particulars: ALDH inhibition qHTS; series mostly up to 50.3 µM; activity change, negative = inhibition: at the top concentration.
`N#Cc1c(-c2cccc(Cl)c2)no[n+]1[O-]`: the Potency was 12.7 µM (active). For `C=C1[C@@H](OC(C)=O)CC[C@@]2(C)[C@@H](OC(C)=O)[C@H](OC(C)=O)C3=C(C)C[C@H](OC(=O)C(C)CC)[C@@H]([C@@H](OC(C)=O)[C@H]12)C3(C)C` (stereo not given in full), the “activity change, negative = inhibition” value was -6.42% [at 14.9 µM]. On the same count and under the same terms, for `CN(C)c1ccc(C(=O)NCC(=O)OC(C(=O)Nc2cc(C(F)(F)F)ccc2Cl)c2ccccc2)cc1` (stereo not given) the value was -68.2%.

Turning to `NC(=O)C1CCN(c2nc(-c3cc4ccccc4o3)cs2)CC1`, the Potency was 2.83 µM (active).

Turning to `COc1ccc(C2Oc3ccccc3C(=O)N2Cc2ccccc2)cc1COc1ccc(NC(C)=O)cc1` (stereo not given), the Potency was 0.283 µM (active). With `N#Cc1cnc(NS(=O)(=O)c2ccc(NC(=O)Cc3ccc(Cl)c(Cl)c3)cc2)s1`, the Potency was 25.2 µM (active). `Nc1ccc(Nc2cc(O)c3ncccc3c2)cc1`: the “activity change, negative = inhibition” value is -25.8%. Turning to `Cc1ccc(CN(C)c2ncnc3ccc(-c4ccc(C#N)n4C)cc23)o1`, the Potency was 3.16 µM (active).

As to `NC(=O)C1CCN(c2nccc(-c3ccc4c(c3)OCCCO4)n2)CC1`, the “activity change, negative = inhibition” value was -25.5%.

For `CN(C)[C@H]1CCN(c2cccc(Nc3nn4c(=O)c5ccccc5nc4s3)c2)C1`, the “activity change, negative = inhibition” value is 0%. Still for that read-out and setting: for `Nc1nccc(-c2c(-c3ccc(F)cc3)ncn2C2CCCCC2)n1` the value was -9.91%.

As to `COc1ccc(C2=Nn3c(nnc3-c3ccccc3OC)SC2)cc1`, the Potency is 2.01 µM (active). For `Cc1ccc(CN(C)c2ccc(N3CCN(C)CC3)cc2)cc1`, the “activity change, negative = inhibition” value was -23.6%. Still for that read-out and setting: for `c1nc(NCC2CC2)c2cc(-c3ccc4c(c3)OCO4)ccc2n1` the value was -6.86%. Consider `CCCCN1C(=O)c2ccccc2NC1c1ccc(OC)c(COc2ccc(NC(C)=O)cc2)c1` (stereo not given), for which the Potency is 7.12 µM (active). As for `CC(=O)Nc1sc2c(c1-c1nc3ccccc3s1)CN(C(C)C)C2`, the “activity change, negative = inhibition” value is -29.8%. In the case of `C/C(=C\c1cccc(C(F)(F)F)c1)C1Nc2cccc3cccc(c23)N1`, the “activity change, negative = inhibition” value was -20.2%. On to `Cc1cc(-c2nnc3n2CCCCC3)c(C)n1-c1cccc2ccccc12`, for which the “activity change, negative = inhibition” value is -9.24%. For `CC(C)(Nc1nc(-c2ccccc2C(F)(F)F)nc2ccccc12)c1ccc(-c2cccc(C(F)(F)F)c2)cc1`, the “activity change, negative = inhibition” value was -56.9%. The same measure, in the same setting: for `O=c1[nH]c(CN2CCOCC2)nc2sc3c(c12)CCCC3` the value was -18.1%.

`CNc1oc(-c2c[nH]c3ccccc23)nc1C#N`: the Potency was 11.3 µM (active). As to `CN(C)CCCNC(=O)c1ccc(-c2cnc3c(O)cccc3c2)cc1`, the “activity change, negative = inhibition” value was 9.79%. As for `COc1ccc(C2Nc3ccccc3C(=O)N2Cc2ccncc2)cc1COc1ccc(NC(C)=O)cc1` (stereo not given), the Potency is 3.57 µM (active). On to `O=C([C@@H]1CCCN(c2ccc3[nH]c(C4(n5cc(Cl)cn5)CC4)nc3n2)C1)N1CCCC1`, for which the “activity change, negative = inhibition” value was -19.8%. Same read-out and setting: for `CCOc1ccc(CCNC(=O)c2cc3c(s2)CCC3)cc1OCC` the value was -90.6%; for `c1csc(CNc2ccc(N3CCOCC3)cc2)c1`, -5.49%.

Consider `Cc1ccc(S(=O)(=O)Nc2cc(C(F)(F)F)ccc2C(=O)Nc2nc(-c3ccccc3)cs2)cc1`, for which the Potency is 0.355 µM (active). On the same count and under the same terms, for `Cc1ccc(-c2cnn(CC(=O)NCCc3ccccc3)c(=O)c2)cc1` the value was 12.7 µM (active).

For `O=C(Nc1nc(-c2ccccc2)cs1)c1ccncc1NS(=O)(=O)c1ccc(Cl)cc1`, the Potency was 25.2 µM (active). Take `Cc1ccc(NC(=O)CN2C(=O)N/C(=C\c3cccn3-c3ccc(C(=O)O)cc3)C2=O)cc1`: the “activity change, negative = inhibition” value is -24.5%. `N#Cc1cccnc1SC1=NS(=O)(=O)c2ccccc21`: the Potency is 0.891 µM (active). Still for that read-out and setting: for `Cc1csc(CN(C)c2ncnc3ccc(-c4ccc5c(c4)OCO5)cc23)n1` the value was 0.201 µM (active). For `Nc1ccccc1OC1=NS(=O)(=O)c2ccccc21`, the “activity change, negative = inhibition” value is 12%. `Cc1ccc2nc3sc(C(=O)N4CCCCC4)cc3cc2c1`: the Potency was 11.3 µM (active). On the same count and under the same terms, for `O=C1Nc2ccccc2/C1=C/c1cccc(C(=O)O)c1` the value was 2.24 µM (active).

For `CN1C(=O)Cc2cc([S+](=O)([O-])N3CCN([S+](=O)([O-])c4c(F)cccc4F)CC3)ccc21`, the “activity change, negative = inhibition” value was -12.1%. Turning to `COc1ccc(C2Nc3ccccc3C(=O)N2Cc2ccc(-c3ccccc3)cc2)cc1COc1ccc(NC(C)=O)cc1` (stereo not given), the Potency is 1.79 µM (active).

Take `CNC(=O)C1CCN(c2nc(-c3ccc(Br)cc3)cs2)CC1`: the Potency is 12.6 µM (active). On the same count and under the same terms, for `Cc1ccc(OCCn2c3c(c4ccccc42)CN(C(=O)C2CCCCC2)CC3)cc1` the value was 1.59 µM (active).

Take `O=C(OCC#CCSc1nnc(-c2cccc3ccccc23)o1)c1ccncc1`: the “activity change, negative = inhibition” value is -94.1%.

(Values after PubChem BioAssay (NCATS).)
